The results in this text go back to PubChem BioAssay.

Assay [1] in a line: resazurin metabolic signal in HepG2 cells – cell-based, resazurin fluorescence, 24 h, PK04 Diversity Set, profiling panel (AID 1172). Further: test concentration not given here. The following applies: HepG2 viability, higher = more signal. A general note: Alamar Blue is a resazurin reagent that responds to reducing activity.
Assay [2] can be described thus: budding yeast growth changes without added modifier – OD600, strain BY4716, 24 h, basal condition, primary screen (AID 1173). The settings on record: S. cerevisiae BY4716 growth, OD600, 24 h; higher = more signal, called active from +8 up or from −8 down.
Assay [3] is described as follows: viability profiling in MM1S myeloma cells – cell-based, resazurin fluorescence, basal, 24 h, PK04 Diversity Set, profiling panel (AID 1174).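 Further: MM1S multiple myeloma cell line; test concentration not given here.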 The following applies: higher = more signal, called active from +8 up or from −8 down.
Assay [4] concerns the target Dihydroorotate dehydrogenase (quinone), mitochondrial (Plasmodium falciparum (isolate 3D7)) (UniProt Q08210). As to the kind of experiment: inhibition of P. falciparum DHODH – biochemical, C-terminal His tag, absorbance 600 nm, primary screen (AID 1175).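 Further: recombinant parasite enzyme with a five histidine tag at its C terminus; test concentration not given here.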 The following applies: PfDHODH enzyme, DCIP absorbance 600 nm; higher = more signal, called active from +8 up or from −8 down.

Assay [5] is described as follows: inhibition of PAO1 biofilm formation – strain PAO1, LB-PBS medium, absorbance 600 nm, primary screen (AID 1176). Further: test concentration not given here. The following applies: P. aeruginosa PAO1 growth/biofilm, A600, 12 h; higher = more signal.
Assay [6] in a line: growth modulation of vineyard yeast isolate – strain RM11-1a, OD600, basal, 24 h, primary screen (AID 1177).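 Further: cultures grown under basal conditions with no added stressor; test concentration not given here.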 The settings on record: S. cerevisiae RM11-1a growth, OD600, 24 h; higher = more signal, called active from +8 up or from −8 down.
The nature of assay [7]: growth of efflux-deficient E. coli DRC39 – strain DRC39, OD650, 24 h, E. coli filamentation inducers, primary screen (AID 1178).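 Further: growth measured as culture turbidity by optical density at 650 nm; test concentration not given here.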 The settings on record: E. coli DRC39 acrAB, higher = more signal, called active from +8 up or from −8 down.
Assay [8] in a line: growth of efflux-deficient E. coli DRC39 – strain DRC39, OD650, 48 h, E. coli filamentation inducers, primary screen (AID 1179).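 Further: screen aims at cell division blockers that make cells filament.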 The following applies: E. coli DRC39 delta-acrAB growth, higher = more signal, called active from +8 up or from −8 down.
The nature of assay [9]: viability profiling in RPMI8226 myeloma cells – cell-based, resazurin fluorescence, basal, 24 h, PK04 Diversity Set, profiling panel (AID 1180).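 Further: RPMI8826 multiple myeloma cell line at 5000 cells per well; test concentration not given here.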 The settings on record: higher = more signal.
Assay [10] addresses E3 ubiquitin-protein ligase XIAP (Homo sapiens) (UniProt P98170). As to the kind of experiment: small molecules binding XIAP protein – biophysical, small-molecule microarray, fluorescence 635 nm, primary screen (AID 1181).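 Further: score merges 667 nm emission and signal to noise over triplicate slides.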 The settings on record: higher = more signal.

Each structure is given as a SMILES string. Calls of active or inactive are those of the source. Unless noted, how the calls were made is not given here.

Chain of E3 ubiquitin-protein ligase XIAP (Homo sapiens) (P98170 whole entry, looked up): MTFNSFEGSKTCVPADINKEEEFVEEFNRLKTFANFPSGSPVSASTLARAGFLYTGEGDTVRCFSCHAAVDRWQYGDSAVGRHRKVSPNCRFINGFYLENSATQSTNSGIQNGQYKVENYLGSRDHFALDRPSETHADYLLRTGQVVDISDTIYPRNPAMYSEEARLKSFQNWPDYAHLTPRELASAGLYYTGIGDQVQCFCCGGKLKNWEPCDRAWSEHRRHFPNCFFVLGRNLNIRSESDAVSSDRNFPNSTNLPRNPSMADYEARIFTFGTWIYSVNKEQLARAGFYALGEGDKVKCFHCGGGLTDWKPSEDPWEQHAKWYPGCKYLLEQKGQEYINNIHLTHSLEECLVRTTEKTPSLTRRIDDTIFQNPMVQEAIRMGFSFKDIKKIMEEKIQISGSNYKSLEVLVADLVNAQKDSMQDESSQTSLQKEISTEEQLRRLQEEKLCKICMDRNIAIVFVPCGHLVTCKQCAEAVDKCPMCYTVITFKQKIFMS
Chain of Dihydroorotate dehydrogenase (quinone), mitochondrial (Plasmodium falciparum (isolate 3D7)) (Q08210 whole entry, looked up): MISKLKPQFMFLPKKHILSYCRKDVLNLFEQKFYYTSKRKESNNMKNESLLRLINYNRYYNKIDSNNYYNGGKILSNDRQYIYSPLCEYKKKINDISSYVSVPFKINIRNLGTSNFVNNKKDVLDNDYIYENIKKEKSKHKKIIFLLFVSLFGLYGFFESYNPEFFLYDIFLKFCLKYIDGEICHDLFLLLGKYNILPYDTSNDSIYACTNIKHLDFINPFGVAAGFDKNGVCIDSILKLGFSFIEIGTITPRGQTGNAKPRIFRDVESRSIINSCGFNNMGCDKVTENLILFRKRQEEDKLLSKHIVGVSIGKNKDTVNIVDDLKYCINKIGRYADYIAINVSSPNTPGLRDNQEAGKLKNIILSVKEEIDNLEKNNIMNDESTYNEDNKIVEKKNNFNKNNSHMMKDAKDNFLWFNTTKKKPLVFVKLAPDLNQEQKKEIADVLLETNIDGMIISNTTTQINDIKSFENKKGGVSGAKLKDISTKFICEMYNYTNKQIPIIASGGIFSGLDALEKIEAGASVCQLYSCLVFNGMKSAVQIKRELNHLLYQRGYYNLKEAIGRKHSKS

For the compound `O=C1C2C=CC(C(O)C3CCCCC3)N(Nc3ccccc3F)C2C(=O)N1c1ccccc1` (stereo not given), the z-score in [1] is -1.87; in assay [2], -0.701 (inactive); in assay [3], -0.631 (inactive); in [5] it was 0.931 (inactive); in [6] it was -0.375 (inactive); in assay [7], 0.221 (inactive). For the same compound, the z-score in [8] was -0.1 (inactive); in [9], -0.14. Further, the composite z-score is -0.572 (inactive) in assay [4] and -0.235 in [10].

As to `O=C1O[C@H](c2ccccc2)[C@H](c2ccccc2)N2[C@H]1[C@@H](C(=O)N1CCN(c3ncccn3)CC1)[C@]1(C(=O)Nc3ccc(C#CC4(O)CCCCCC4)cc31)[C@H]2c1ccc(O)cc1`, the z-score in assay [1] was 0.596; in assay [2] it was -0.436 (inactive); in assay [3] it was 0.776 (inactive); in assay [5], 1.05 (inactive); in assay [6], 1.82 (inactive); in [7] it was 0.851 (inactive). Moreover, the z-score was 1.31 (inactive) in assay [8] and 0.995 in assay [9]. Moreover, the composite z-score in [4] is 0.0991 (inactive); in [10] it was -0.0663.

For `CC(C)(C)OC(=O)CC[C@]1(C(=O)N2CCOCC2)COC(c2ccc(OCCCO)cc2)=N1`, the z-score in assay [1] is 0.329; in assay [2] it was -0.444 (inactive); in assay [3], 0.475 (inactive); in assay [5], 0.149 (inactive); in assay [6], 0.568 (inactive); in assay [7], 1.21 (inactive). Besides, the values for the z-score in assay [8] and in assay [9] were 1.37 (inactive) and 0.227, respectively. The composite z-score is -0.0274 (inactive) in [4] and 0.0996 in assay [10].

In the case of `COc1ccc(C#Cc2ccc3c(c2)[C@]2(C(=O)N3)[C@H](c3ccccc3OCCO)N3[C@H](c4ccccc4)[C@H](c4ccccc4)OC(=O)[C@H]3[C@@H]2C(=O)NC[C@H](O)c2ccccc2)cc1`, the z-score in assay [1] is 0.328; in assay [2], 2.05 (inactive); in assay [3], -2.59 (inactive); in assay [5] it was 1.08 (inactive); in assay [6] it was 2.25 (inactive); in [7] it was 0.158 (inactive). The z-score in [8] is -0.438 (inactive); in assay [9] it was -3.95. Also, the composite z-score in [4] was -17.2 (active); in assay [10] it was 0.0655.

On to `C[C@]12C(=O)N(CCO)[C@@H]3C(=O)N(c4ccc(Cl)cc4)CC=CC31O[C@@H]1/C=C\CCCOC(=O)C12` (stereo not given in full), for which the z-score in assay [1] was -0.561; in assay [2] it was 0.13 (inactive); in assay [3] it was -0.562 (inactive); in assay [5] it was -0.481 (inactive); in assay [6], 0.556 (inactive); in [7], -1.18 (inactive). Besides, the values for the z-score in assay [8] and in [9] were -1.25 (inactive) and -0.184, respectively. Also, the figures for the composite z-score in assay [4] and in assay [10] were -0.141 (inactive) and -0.0746, respectively.

Regarding `COc1cccc(C)c1NC(=O)O[C@H]1[C@H](OC(=O)Nc2ccccc2-c2ccccc2)[C@@H](OC(=O)Nc2ccccc2-c2ccccc2)[C@@H](OC)O[C@@H]1CO`, the z-score in [1] was -2.77; in assay [2], 2.22 (inactive); in assay [3] it was -3.21 (inactive); in assay [5] it was 1.23 (inactive); in [6], 4.5 (inactive); in [7], -0.349 (inactive). Also, the z-score was -0.846 (inactive) in assay [8] and -2.61 in assay [9]. The composite z-score in assay [4] is 1.24 (inactive); in [10], 0.268.

In the case of `COCCCNC(=O)[C@]1(Cc2ccccc2CN=[N+]=[N-])N=C(c2ccc(OCCCO)cc2)O[C@@H]1c1ccccc1N=[N+]=[N-]`, the z-score is -1.99 in [1]; 0.234 (inactive) in assay [2]; -4.37 (inactive) in assay [3]; 1.24 (inactive) in [5]; 0.995 (inactive) in assay [6]; 0.703 (inactive) in [7]. Further, the z-score is 0.692 (inactive) in assay [8] and -3.63 in [9]. Moreover, the composite z-score in assay [4] is 0.553 (inactive); in assay [10], 0.43.

As for `COCCOC(=O)N1C(=O)[C@@]2(c3cc(C#CCNC(N)=O)ccc31)[C@H](C(=O)Nc1nc3ccccc3s1)[C@H]1C(=O)O[C@H](c3ccccc3)[C@H](c3ccccc3)N1[C@@H]2c1ccc(O)cc1`, the z-score in [1] was 0.0612; in [2], 1.1 (inactive); in assay [3], -0.355 (inactive); in assay [5], 0.558 (inactive); in assay [6], 1.37 (inactive); in assay [7] it was 0.0967 (inactive). Also, the z-score in assay [8] was -0.211 (inactive); in [9], -1.37. Also, the composite z-score was 0.582 (inactive) in assay [4] and 0.273 in assay [10].

`COCCOC(=O)N1C(=O)[C@@]2(c3cc(C#CCCO)ccc31)[C@H](C(=O)N1CCN(c3ncccn3)CC1)[C@H]1C(=O)O[C@H](c3ccccc3)[C@H](c3ccccc3)N1[C@@H]2c1ccc(OCCO)cc1`: the z-score was 0.739 in assay [1]; 2.7 (inactive) in [2]; -0.632 (inactive) in assay [3]; 1.17 (inactive) in assay [5]; 2.75 (inactive) in assay [6]; -0.77 (inactive) in assay [7]. Also, the z-score in assay [8] is -0.548 (inactive); in assay [9] it was 0.555. In addition, the figures for the composite z-score in [4] and in [10] were -0.486 (inactive) and 0.0432, respectively.

Consider `COc1ccc(C(=O)Nc2ccc(CN3C(=O)[C@@]4(O[C@@H](CC(=O)N(CCO)Cc5ccccc5)[C@H]([Si](C)(C)c5ccc(OC)cc5)[C@H]4C)c4ccccc43)cc2)cc1`, for which the z-score in assay [1] was 1.4; in assay [2] it was 0.164 (inactive); in assay [3], -0.952 (inactive); in assay [5], 0.814 (inactive); in assay [6], 0.961 (inactive); in [7], 0.7 (inactive). For the same compound, the z-score is 0.439 (inactive) in assay [8] and -1.29 in [9]. For the same compound, the results for the composite z-score in assay [4] and in assay [10] were -1.53 (inactive) and 0.101, respectively.
